Hit rate of the full screen: of about 50,000 compounds, about 350 (0.7%) were called active. This is one part of a sample in which actives are shown more often than they occur. Values without a mark were called inactive. Cut-off read from the data, not from the text of the source: active = inhibition above about 60%; inactive = the rest.
Biological target: Dual specificity protein phosphatase 3 (Homo sapiens) (UniProt P51452)
Experiment: human DUSP3 activity blockers – biochemical, colorimetric, HTS, primary screen (AID 1992)
Conditions: recombinant VHR phosphatase, colorimetric substrate read-out; at 20 µM; active compounds read high

Sequence of Dual specificity protein phosphatase 3 (Homo sapiens) (P51452 whole entry, looked up): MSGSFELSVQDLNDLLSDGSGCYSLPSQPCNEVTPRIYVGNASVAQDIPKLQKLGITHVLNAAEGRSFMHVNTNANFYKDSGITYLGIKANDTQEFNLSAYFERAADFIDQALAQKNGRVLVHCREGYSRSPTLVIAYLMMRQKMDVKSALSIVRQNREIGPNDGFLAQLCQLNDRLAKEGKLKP

Compound	inhibition
CCOc1ccc(-c2cc(C(=O)Nc3ccncc3)c3ccccc3n2)cc1	-20.9%
O=C(N/N=C/c1ccc(-c2cccc(Cl)c2)o1)c1cccnc1	-17.2%
COC(=O)Cn1cc(/C=C2\C(=O)NC(=O)N(c3cc(C)cc(C)c3)C2=O)c2ccccc21	-5.9%
CCOc1ccc(N2C(=O)S/C(=C\c3ccccc3OC)C2=O)cc1	-12.5%
Cc1ccc(S(=O)(=O)c2ccc(Oc3ccc(Cl)cc3)cc2)cc1	-26.6%
O=C(Nc1cc(C(F)(F)F)cc(C(F)(F)F)c1)c1ccco1	-7.4%
Cc1ccc(C)c(OCc2nnc(NC(=O)c3ccccc3)s2)c1	5.1%
Cc1cc2c(cc1C)NC(CC(=O)Nc1ccccc1C(F)(F)F)C(=O)N2 (centres undefined)	-0.3%
Cc1c(C#N)sc2nc(-c3ccccc3)nc(/N=C/N(C)C)c12	-22.8%
COc1ccc(CN=CC2=C(O)CC(c3ccccc3)CC2=O)cc1 (centres undefined)	15.4%
Clc1cccc(CN2CCN(C3CCN(Cc4ccccc4)CC3)CC2)c1	-6.2%
CCc1cccc(CC)c1NC(=O)c1ccccc1OC	2.4%
CCOC(=O)c1ccccc1N/C=C(\C#N)C(=O)NCc1ccccc1	-12%
C=C(C)COc1ccc2oc(-c3ccccc3)c(C(=O)O)c2c1	-5.7%
CC12CCC(CC1=O)C(C)(C)N2 (centres undefined)	-18.3%
Cc1cc(OCC(=O)Nc2cccnc2)ccc1Cl	-1.1%
O=C(CCc1n[nH]c(=O)[nH]c1=O)N/N=C/c1ccc([N+](=O)[O-])cc1	-17.4%
Cc1cc(C=C2C(=O)NC(=S)NC2=O)c(C)n1-c1ccc(F)cc1	0.6%
Cc1cc(Br)cc(/C=N/NC(=O)c2cncc(Br)c2)c1O	-16.6%
C=CCc1ccccc1OCCOc1c(I)cc(/C=C2/SC(=S)N(C)C2=O)cc1OC	-23.1%

Compound	inhibition
Cc1nc2cc(S(N)(=O)=O)ccc2n1-c1ccccc1	0.2%
CCOc1cc(/C=N/n2cnnc2)ccc1OCCOc1ccccc1C	-20.4%
Cc1cccc(OCCOc2cccc(/C=N/n3cnnc3)c2)c1	112% (active)
CCOC(=O)c1c(NC(=O)Cc2ccc(Cl)cc2)sc(C(=O)Nc2ccccc2OC)c1C	103% (active)
O=C(CSc1nc2ccccc2c(=O)n1-c1ccccc1)Nc1ccccc1	-19.9%
Cc1cccc(NC(=O)c2cc(-c3ccc(Br)cc3)nc3ccccc23)n1	-30.2%
C=CCN1C(=O)/C(=C\c2cc(OC)c(O)c([N+](=O)[O-])c2)C(=O)NC1=S	3.8%
CCOC(=O)c1c(NC(=O)c2cc(OC)c(OC)c(OC)c2)sc(C(N)=O)c1C	1.3%
COc1ccc(N2C(=O)NC(=O)/C(=C/c3cccn3-c3ccc([N+](=O)[O-])cc3)C2=O)cc1	-13.8%
COC(=O)C(=C/C=C/N(C)C)C(=O)OC	-1.7%
COc1ccc(NC(=O)C2=C(C)NC(=O)NC2c2ccc(OC)cc2)cc1 (centres undefined)	24.2%
COC(=O)c1cc(C(=O)Nc2ncccc2C)cc([N+](=O)[O-])c1	7.6%
Cc1ccc(S(=O)(=O)N(Cc2ccccc2)c2ccccc2C(=O)NC2CCCC2)cc1	-20.6%
Cc1cc(NC(=O)C2CCCCC2)cc(C)c1O	-10.1%
O=S(=O)(O)c1nc2ccccc2n1-c1ccccc1	91.8% (active)
C/C(=C\C(=O)c1ccc(Br)cc1)Nc1ccccc1F	4.7%
CC(NC(=O)C1CC(=O)N(c2ccc(Br)cc2)C1)c1ccccc1 (centres undefined)	16.1%
COc1ccc(C(=O)/C=C/Nc2cccc(Cl)c2Cl)cc1	3.3%
O=C(O)CCCCCN1C(=O)C(=O)/C(=C(/O)c2ccc(F)cc2)C1c1cccc([N+](=O)[O-])c1 (centres undefined)	5%
CCOC(=O)C1=C(C)N=c2s/c(=C\c3cc(OC)c(O)c(OC)c3)c(=O)n2C1c1ccccc1 (centres undefined)	35.5%

Compound	inhibition
COc1ccc(NC(=O)c2cccc(Cl)c2Cl)cc1OC	1.3%
CC(=O)c1nc2cc([N+](=O)[O-])ccc2n1Cc1ccccc1	-31%
CC(C)(C)OC(=O)NC(Cc1c[nH]c2ccccc12)C(=O)N1CCOCC1 (centres undefined)	4.4%
CCCCCCOc1ccc(/C=C2/C(=O)ON=C2c2ccccc2)cc1	1.2%
CCN(CC)C(=O)CSc1nc(O)c(Cc2ccccc2)c(=O)n1-c1ccc(OC)cc1	26.5%
COc1ccc(C2CC(c3ccccc3)=NN2c2ccccc2OC)cc1 (centres undefined)	8.3%
NC(=O)C1CCN(S(=O)(=O)c2ccc3ccccc3c2)CC1	-3.8%
O=C1C=CC(=O)N1Nc1c(Cl)cc(Cl)cc1Cl	102% (active)
O=C(/C=C\Nc1ccccn1)c1ccc2c(c1)OCO2	-7.8%
Cc1cc(/C=C2/NC(=S)NC2=O)c(C)n1-c1ccc(N2CCOCC2)cc1	61.6% (active)
COc1ccc(/C=C2/C(C)=C(C#N)c3nc(N)c(C#N)c(C)c32)cc1OC	24%
O=C1NC(=O)C(=Cc2cccc(OCc3ccccc3)c2)C(=O)N1	-24.8%
O=C(O)CCC(=O)Nc1cc(Cl)cc(Cl)c1	11.1%
CC1=C(C(=O)Nc2ccc(C)cc2)C(c2ccc([N+](=O)[O-])cc2)NC(=O)N1 (centres undefined)	-6.8%
COc1cc(/C=c2\sc3nc4c(C)cc(C)cc4n3c2=O)cc(Br)c1O	-5.5%
Cc1ccc(C)c(NC(=O)CN(c2ccc(F)cc2)S(=O)(=O)c2ccccc2)c1	-21.2%
COc1ccc(N2C(=O)C3C4C=CC(C4=C(C)C)C3C2=O)c([N+](=O)[O-])c1 (centres undefined)	4.6%
COc1cc(NC(=O)c2ccc(-c3ccc([N+](=O)[O-])cc3C)o2)ccc1NC(=O)c1ccco1	-3.8%
CCCCCOC(=O)CSc1nnc(-c2ccccc2Cl)o1	-27.4%

From PubChem BioAssay AID1992 (Sanford-Burnham Center for Chemical Genomics, 2009)
